These results are taken from PubChem BioAssay AID431 (Sanford-Burnham Center for Chemical Genomics, 2006).

Each structure is given as a SMILES string. Screen size: about 63,000 compounds; about 1,100 (1.7%) were called active.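 The calls were made as follows: active = compounds whose percent cytotoxicity in the single-dose primary screen, scaled between solvent and toxic-drug controls, exceeds 50; inactive = the rest.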 This excerpt belongs to a sample that is enriched for actives. Potency and affinity values are given separately.

The assay in a line: cytotoxicity in KRAS-transformed pancreatic duct cells, primary screen, cell-based, fluorescence, HTS (AID 431).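 Also: 0% = DMSO solvent wells and 100% = doxorubicin-treated wells.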 Conditions: HPDE-C7K KRASV12 cells, Alamar Blue viability, 48 h; at 10 µM; active compounds read high. (Resazurin is reduced to fluorescent resorufin, in cell work by metabolically active cells.)
In the case of `Cc1cc(NS(=O)(=O)c2ccc(C3CCCCC3)cc2)no1`, the cytotoxicity was -3% (inactive). Take `O=C1c2ccccc2NC(c2ccccc2)N1Cc1ccco1` (stereo unspecified): the cytotoxicity is -5.8% (inactive). In the case of `COc1ccc(N2CCN(C(=O)CN=C3NS(=O)(=O)C(c4ccc(C)cc4)=C3C)CC2)cc1` it was -1.4% (inactive). For the compound `COc1ccc(CCNC(=O)Cn2c(=O)n(Cc3ccco3)c(=O)c3ccc(Cl)cc32)cc1OC`, the cytotoxicity is 4.2% (inactive). Take `O=C(NC1=NCCS1)c1ccc2c(c1)C(=O)N(Cc1ccco1)C2=O`: the cytotoxicity was -7.1% (inactive).

As to `O=C(Nc1ccc2c(c1)OCO2)C1CCCN(S(=O)(=O)c2cccs2)C1` (stereo unspecified), the cytotoxicity is 0.2% (inactive). In the case of `COc1ccc(C(=O)Nc2nnc(-c3ccccc3)o2)cc1OC` it was -0.9% (inactive); in that of `Nc1ccc(-c2nc3ccc(-c4nc5ccccc5o4)cc3[nH]2)cc1`, 66.5% (active). In the case of `N=c1c2c(-c3ccccc3)c(-c3ccccc3)oc2ncn1CCN1CCOCC1` it was 33.6% (inactive).

For the compound `CCOc1ccc(-c2nnc(-c3ccco3)o2)cc1OCC`, the cytotoxicity is 1.7% (inactive).

For the compound `CCCCn1c(C(C)NC(=O)CCC)nc2ccccc21` (stereo unspecified), the cytotoxicity was 2.5% (inactive). On to `CCN1CCN(Cc2nc(N)nc(Nc3ccc(C)c(C)c3)n2)CC1`, for which the cytotoxicity is -24.7% (inactive).

As for `CCOC(=O)Nc1ccc2c(c1)N(C(=O)CCN1CCOCC1)c1ccccc1S2`, the cytotoxicity was 0.3% (inactive). `C=CCn1c(SCC(=O)NC(=O)NCc2ccco2)nc2sc(CC)cc2c1=O`: the cytotoxicity is 63.4% (active). The figure for `Cn1c(-c2ccc3c(c2)OCO3)cnc1NC(=O)CCC(=O)NCCc1ccccc1` is -0.9% (inactive). As to `O=C(NCc1ccncc1)c1ccc(Br)o1`, the cytotoxicity is -21.6% (inactive). The figure for `Brc1ccc(-c2nnc(-c3ccc4c(c3)OCO4)o2)o1` is -2% (inactive).

`CN(Cc1ccccc1)C(=O)Nc1ccccc1`: the cytotoxicity is 9.8% (inactive).

With `O=C(c1ccc(Cl)cc1)N1CCCOC1`, the cytotoxicity was 0.8% (inactive). In the case of `COc1ccc2[nH]c(C(=O)O)c(CCC(=O)O)c2c1` it was 1.5% (inactive); in that of `CCn1cc(C(=O)NCCc2ccccc2)c(=O)c2cc(F)c(N3CCN(C)CC3)cc21`, 50.5% (active). Consider `Cc1cc(NC(=O)CSc2nc3c(c(=O)n2-c2ccccc2)SC(C)C3)no1` (stereo unspecified), for which the cytotoxicity was 5.9% (inactive). The figure for `Cc1cccc(-n2c(CNC(=O)c3ccc(S(=O)(=O)N4CCCC4)cc3)n[nH]c2=S)c1` is -12% (inactive); for `CCOC(=O)c1sc(NC(=O)CSc2ncn(-c3ccccc3)n2)nc1C` it is 76.1% (active). In the case of `O=C(Nc1ccccc1)c1ccc(S(=O)(=O)NCC2CCCO2)cc1` (stereo unspecified) it was -7.8% (inactive). Consider `CCOC(=O)C1=C(C)NC(SCC(=O)Nc2cc(C)on2)=C(C#N)C1c1cccs1` (stereo unspecified), for which the cytotoxicity was 32.3% (inactive). In the case of `Cn1c(=O)c(=O)n(C)c2cc(S(=O)(=O)N3CCN(c4cccc(C(F)(F)F)c4)CC3)ccc21` it was 80.1% (active); in that of `CCOC(=O)N1CCN(C(=O)Cn2nc(C)c3sc4ccccc4c3c2=O)CC1`, -5% (inactive); in that of `Cn1c(SCC2CCCO2)nnc1-c1ccncc1` (stereo unspecified), -3.1% (inactive).

In the case of `CCOC(=O)CN(C(=O)CSc1nnc(-c2ccc(OC)c(OC)c2)o1)c1ccc(F)cc1`, the cytotoxicity was -21.9% (inactive). Turning to `COc1ccc(NC(=O)CSc2nnc(-c3ccccc3)n2Cc2ccco2)c(OC)c1`, the cytotoxicity was -5.5% (inactive). Regarding `c1ccc(-c2oc3ncnc(NCCCn4ccnc4)c3c2-c2ccccc2)cc1`, the cytotoxicity is 17.3% (inactive). The figure for `Cc1ccc(/C(O)=C2\C(=O)C(=O)N(c3cc(C)on3)C2c2cccc(Cl)c2)cc1` (stereo unspecified) is 55.9% (active); for `O=C(O)CSC1CC(=O)N(c2cccc(Cl)c2)C1=O` (stereo unspecified) it is -10.2% (inactive). Regarding `COc1cccc(CN2CCNC(=O)C2CC(=O)O)c1OC` (stereo unspecified), the cytotoxicity was -4.6% (inactive). In the case of `Clc1ccc2nc(NC3=NCN(CCN4CCOCC4)CN3)nc(-c3ccccc3)c2c1`, the cytotoxicity is 8.5% (inactive). The figure for `Cc1cc(C)nc(SCc2nnc(SCC(=O)N3CCCc4ccccc43)n2C)n1` is 9.2% (inactive); for `Cc1cc(NC(=O)c2cnn3c(C(F)F)cc(C4CC4)nc23)no1` it is 20.6% (inactive).

For the compound `COc1ccc(/C=N/n2cnnc2SCc2ccccc2)cc1`, the cytotoxicity is 5.9% (inactive). In the case of `Cc1nc(-c2c(-c3ccc(O)cc3O)noc2C(F)(F)F)cs1` it was 1.3% (inactive); in that of `CCN=C1SC(C(N)=O)CC(=O)N1CC` (stereo unspecified), 0.6% (inactive); in that of `Cc1oc2c(CN3CCOCC3)c(O)ccc2c(=O)c1-c1ccccc1`, -12.9% (inactive). In the case of `Cc1ccc(Cn2c(-n3nc(C)cc3C)nc3c2c(=O)[nH]c(=O)n3C)cc1` it was 5% (inactive).

With `Cc1ccc(-n2c3c(cc(C(=O)Nc4cccc(C)n4)c2=O)C(=O)CCC3)cc1`, the cytotoxicity was -27.1% (inactive). For `Cc1c(C(=O)OCc2ccccc2)[nH]c2c1C(=O)CC(c1ccco1)C2` (stereo unspecified), the cytotoxicity is 68.1% (active). Consider `CC(O)c1ccc2c(c1)OCCOCCN(C)CCOCCO2` (stereo unspecified), for which the cytotoxicity is -3.4% (inactive). Turning to `Cc1ccc2c(c1)cc(CN(CCc1ccccc1)C(=O)N1CCOCC1)c1nnnn12`, the cytotoxicity is -24.7% (inactive). The figure for `COCCSc1nnc(NC(=O)CSCc2ccccc2)s1` is 16.5% (inactive).

Regarding `COc1cc(C2C3=C(Nc4ncnn42)c2ccccc2CC3)cc(OC)c1OC` (stereo unspecified), the cytotoxicity was 62.6% (active). For `CCCc1nc(-c2cc3ccc(C)cc3[nH]c2=O)no1`, the cytotoxicity was 6.3% (inactive). In the case of `CCOC(=O)c1ccc(OCC(=O)c2ccc(O)cc2O)cc1` it was 11.9% (inactive); in that of `CC1CCc2nc(NC(=O)CN3CCN(c4ccccc4)CC3)sc2C1` (stereo unspecified), -5.6% (inactive); in that of `Cc1cccc(-n2ncc3c(NCc4ccco4)ncnc32)c1`, 69.2% (active). In the case of `COc1ccc(OC)c2sc(N3CCN(c4ccccc4)CC3)nc12` it was 15.9% (inactive); in that of `COc1ccccc1-c1noc(-c2ccccc2C(=O)N2CCOCC2)n1`, -11.4% (inactive); in that of `CS(=O)(=O)c1ccc2nc(NC(=O)Cc3ccccc3)sc2c1`, 2.6% (inactive). The figure for `CN(C)CCCNC(=O)CCC1CCCCC1` is 1.5% (inactive); for `Clc1ccc(-c2nnc3sc(Cc4cccs4)nn23)c(Cl)c1` it is -3.4% (inactive); for `COc1ccc(OC)c(Nc2nc(-c3cccs3)cs2)c1` it is 54.9% (active). In the case of `Cc1nc(C)c(-c2csc(NCc3ccco3)n2)s1`, the cytotoxicity is -14.9% (inactive). For the compound `COc1ccccc1C(=O)Nc1ccc(S(=O)(=O)Nc2cc(C)on2)cc1`, the cytotoxicity is 3.1% (inactive). Consider `CCOC(=O)N1CCN(C(=O)c2ccc3c(c2)sc2nc(-c4ccccc4)cn23)CC1`, for which the cytotoxicity is 6.1% (inactive). The figure for `COc1ccc(-c2cc(-c3c(O)c(OC)c4occc4c3OC)[nH]n2)cc1OC` is 36.2% (inactive); for `O=C(Nc1ccc2nc(-c3ccccc3)oc2c1)c1ccco1` it is 71.7% (active); for `COc1ccc(-c2noc(COc3ccccc3OC)n2)cc1OC` it is -10.5% (inactive). With `Cc1c(C(=O)OCCOC(C)C)[nH]c2c1C(=O)CC(c1ccco1)C2` (stereo unspecified), the cytotoxicity was 68.1% (active). With `Cc1ccc(-c2csc3nc(C)n(-n4cccc4)c(=O)c23)o1`, the cytotoxicity is 0.5% (inactive).

With `O=C(Cc1ccc2c(c1)OCCO2)c1c(O)cc(O)cc1O`, the cytotoxicity is 62.7% (active).

Turning to `COc1ccc(CN(CCCN2CCOCC2)C(=O)Nc2ccccc2)cc1OC`, the cytotoxicity is 13.2% (inactive). The figure for `O=C(Nc1ccc(N2CCN(C(=O)c3ccco3)CC2)c(Cl)c1)c1c(F)c(F)c(F)c(F)c1F` is 103% (active); for `CCOC(=O)c1[nH]c2ccc(F)cc2c1N=C(C)N(CC)CC` it is -17.4% (inactive). As to `O=C(Nc1ccc(S(=O)(=O)NCCc2ccccc2)cc1)c1ccc(Br)o1`, the cytotoxicity was 15.9% (inactive).

With `Cc1cc2n(n1)C(c1ccc(N(C)C)cc1)Nc1ccccc1-2` (stereo unspecified), the cytotoxicity is 23.5% (inactive).

Take `COc1cccc(-c2nc(NCCN3CCOCC3)c3ccccc3n2)c1O`: the cytotoxicity was 53.1% (active). The figure for `NC(=O)c1cc2ccc(O)cc2oc1=NCc1ccccc1` is 4.1% (inactive); for `CCOC(=O)c1ccc(NC(=O)CCc2nc(-c3cccc(C)c3)no2)cc1` it is 1% (inactive). The figure for `C=CCn1c(Cc2csc(N)n2)nnc1SCc1ccc(C(=O)OC)cc1` is -10.3% (inactive); for `CCCCCCCC(=O)OCC(=O)[C@@]1(O)CC[C@H]2[C@@H]3CCC4=CC(=O)CC[C@]4(C)[C@H]3[C@@H](O)C[C@@]21C` it is -2.2% (inactive). In the case of `COc1ccc(-n2nnc3c(=O)n(CC(=O)NCC4CCCO4)cnc32)cc1` (stereo unspecified) it was -5% (inactive).

On to `Fc1ccc(Cn2nnnc2CN2CCN(C3CCCC3)CC2)cc1`, for which the cytotoxicity is 5.5% (inactive). The figure for `CCn1c(SCC(=O)Nc2ccc(C(=O)OC)cc2)nnc1-c1cccs1` is -8.2% (inactive); for `COc1ccc(-c2nnc(COc3ccc4ccccc4c3)o2)cc1OC` it is -1.8% (inactive). Regarding `CCCCn1c(NC(=O)CC)c(C#N)c2nc3ccccc3nc21`, the cytotoxicity is -5.1% (inactive). Take `CC(C)(C)SCCNC(=O)COc1ccc(Cl)cc1`: the cytotoxicity was 7.6% (inactive). `COc1ccc(-c2cc(C(F)(F)F)n3nc(C(=O)Nc4cc(C)on4)cc3n2)cc1OC`: the cytotoxicity was 8.1% (inactive). In the case of `O=C(CN1C(=O)NC2(CCCc3ccccc32)C1=O)N1CCc2ccccc2C1` (stereo unspecified) it was -21.3% (inactive); in that of `OCCNCC(O)Cn1ccc2ccccc21` (stereo unspecified), -4.4% (inactive); in that of `N#C/C(Cn1c[n+](NC(=O)Nc2ccccc2)cn1)=N/O`, -6.9% (inactive).

On to `COc1ccc(NC2C=CS(=O)(=O)C2)c(OC)c1` (stereo unspecified), for which the cytotoxicity was 4.8% (inactive). In the case of `CCOc1ccc(NC(=O)CN2CCN(CC(=O)Nc3ccc4c(c3)OCCO4)CC2)cc1` it was -5.7% (inactive); in that of `CCOC(=O)c1ccccc1NC(=O)CN(c1ccccc1OC)S(C)(=O)=O`, -1.1% (inactive). The figure for `CCOC(=O)N1CCC(NC(=O)C2CCC(CNS(=O)(=O)c3ccc(OC)cc3)CC2)CC1` (stereo unspecified) is 0.5% (inactive); for `CCCCn1c2c(c3ccccc31)CCc1nonc1-2` it is 14.8% (inactive). The figure for `C=CCOC(=O)C1=C(C)NC(SCC(=O)Nc2ccc(C)c(Cl)c2)=C(C#N)C1c1ccco1` (stereo unspecified) is -1.3% (inactive); for `Cc1ccc(C(c2nnnn2C(C)(C)C)N(Cc2ccco2)Cc2cccs2)cc1` (stereo unspecified) it is 1.5% (inactive); for `Cc1ccc(Nc2nc(N)nc(CN3CCN(Cc4ccc5c(c4)OCO5)CC3)n2)c(C)c1` it is -5.2% (inactive). On to `O=C(Nc1ccc2c(c1)OCO2)Nc1ccc(Br)cn1`, for which the cytotoxicity was 21.3% (inactive).

Take `CCn1c2c(c3cc(Cl)ccc31)CCCC2=O`: the cytotoxicity was -6.2% (inactive). In the case of `COc1ccc(N2CCN(C(c3ccccc3)c3nnnn3Cc3ccc(F)cc3)CC2)cc1` (stereo unspecified) it was -7.5% (inactive). Consider `Cc1cc(C)n(CC(O)COCc2ccco2)n1` (stereo unspecified), for which the cytotoxicity is -7.5% (inactive). The figure for `O=C(Nc1ccc2c(c1)OCCO2)C1CCN(S(=O)(=O)c2cccs2)CC1` is -8.1% (inactive).
